# Assay results reported in PubChem BioAssay AID1569 (National Center for Advancing Translational Sciences (NCATS), 2009).
# Records with an inconclusive call do not appear. Active and inactive are the calls of the source. The call rests on the fitted dose curve; in most records, active means well fitted inhibition curve with a large enough effect; inconclusive means small, poorly fitted or top-dose-only effect, or effect the other way, or another doubt; inactive means no such curve, though single readings can be large or run the other way.
# Assay: Confirmation Concentration-Response Assay for lipid storage modulators; further: nearly all actives have a fitted effect of over 80% in size
# Settings: Drosophila S3 cells, lipid droplet BODIPY/CellTracker ratio, 18-24 h; series mostly up to 46.1 µM
# How it was run: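 Cells at 5,000/well received compound as a titration plus oleic acid (added as 400 uM solution) and were incubated 18–24 h at 24 °C. BODIPY 493/503 lipid signal and CellTracker Red cell count were read by 488-nm laser-scanning cytometry. Activity was normalised to 20 uM Triacsin C.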
# Potency means the concentration at half of the fitted maximal effect.
row,SMILES,Potency
1,CCCCCCCCn1c(=O)c(C(=O)OC)c(N)c2ccccc21,7.91 µM (active)
2,COc1ccc(NC(=O)NC2(C(=O)N3CCCC(C)C3)CCCCC2)cc1 (stereo not given),inactive
3,Cc1cnc(NC(=O)CSc2ncc(-c3ccccc3)n2Cc2ccco2)s1,inactive
4,Cn1nc(C(C)(C)C)cc1C(=O)NCc1ccc2c(c1)OCO2,2.5 µM (active)
5,O=C1C(Nc2ccccc2)=C/C(=N/S(=O)(=O)c2cccs2)c2ccccc21,7.91 µM (active)
6,Nc1cccc(-c2nc3cc(S(=O)(=O)c4ccc5oc(-c6cccc(N)c6)nc5c4)ccc3o2)c1,6.28 µM (active)
7,COc1ccc(CCNC(=O)c2ccccc2-c2ccccc2C(=O)O)cc1OC,inactive
8,CC(C)(C)c1ccc(/C=C2\SC(=O)N(CCNC(=O)c3cccc(S(=O)(=O)N4CCOCC4)c3)C2=O)cc1,8.88 µM (active)
9,O=C(Nc1cccc(F)c1)NC1(C(=O)N2CCC(O)CC2)CCCCC1,inactive
10,COc1ccc(CCn2ccc(O)c(Cc3c(F)cccc3Cl)c2=O)cc1OC,0.434 µM (active)
11,COc1ccc(-c2cnc(SCC(=O)Nc3nc(C(C)(C)C)cs3)n2Cc2ccco2)cc1,0.705 µM (active)
12,CCOC(=O)C1CCN(C(=O)C2(NC(=O)Nc3ccc(F)cc3F)CCCCC2)CC1,1.77 µM (active)
13,Cc1ccc(C(C(=O)NC2CCCCC2)N(Cc2ccco2)C(=O)Cc2c[nH]c3ccccc23)o1 (stereo not given),4.45 µM (active)
14,CCOc1ccc(CCNC(=O)COC(=O)c2ccc(S(C)(=O)=O)cc2)cc1OCC,inactive
15,CCOc1ccc(CCNC(=O)COC(=O)c2ccc3c(c2)OCCO3)cc1OCC,1.41 µM (active)
16,CC1=C(C(=O)NC2CCCc3c2cnn3-c2cccc(C)c2C)OCCO1 (stereo not given),0.0137 µM (active)
17,COC(=O)c1c(-c2c(Cl)cccc2Cl)noc1NC(=O)NN1CCOCC1,2.5 µM (active)
18,S=C(Nc1cc(Cl)ccc1Oc1ccccc1)N1CCN(c2ccccn2)CC1,2.5 µM (active)

row,SMILES,Potency
1,c1ccc(-c2csc3ncnc(NCC4COc5ccccc5O4)c23)cc1 (stereo not given),1.99 µM (active)
2,CNC(=O)NC(=O)C(C)OC(=O)c1c2c(nc3ccccc13)/C(=C/c1cccs1)CC2 (stereo not given),0.141 µM (active)
3,CCOc1ccc(CCNC(=O)COC(=O)c2c(C)nn(-c3ccccc3)c2C)cc1OCC,1.58 µM (active)
4,COc1nc(Nc2nc3ccccc3c(=O)[nH]2)nc2ccc(C)cc12,2.17 µM (active)
5,COc1ccc(CCNC(=O)CCCOc2cccc(C)c2C)cc1OC,inactive
6,COc1ccc(CCNC(=O)Cn2cccc2C(=O)c2ccccc2C)cc1OC,inactive
7,COc1ccc(CCNC(=O)Cn2nnc(-c3ccc(N(C)C)cc3)n2)cc1OC,0.705 µM (active)
8,CCOC(=O)C1CCN(C(=O)C2(NC(=O)Nc3ccccc3C)CCCCC2)CC1,2.5 µM (active)
9,COc1ccc(CCNC(=O)Cn2nnc(-c3ccc(N4CCOCC4)cc3)n2)cc1OC,0.0445 µM (active)
10,COC(=O)c1ccccc1NC(=O)c1ccc(F)cc1F,1.41 µM [activator] (active)
11,CC1CCN(C(=O)C2(NC(=O)Nc3cccc(F)c3)CCCCC2)CC1,7.91 µM (active)
12,CCOc1ccc(CCNC(=O)COC(=O)c2ccc(OC(C)C)cc2)cc1OCC,0.158 µM (active)
13,CCOc1ccc(CCNC(=O)COC(=O)/C=C/c2ccc(C)o2)cc1OCC,0.499 µM (active)
14,CC1CCCCN1c1ccc(N)cc1C(N)=O (stereo not given),inactive
15,Cc1cccc(OCc2nnc(SCC(=O)N3c4ccccc4CC3C)n2C)c1C (stereo not given),6.28 µM (active)
16,CCc1ccc(NC(=O)COc2ccc(/C=C(/C#N)c3nc4ccccc4[nH]3)cc2OC)cc1,7.05 µM (active)
17,O=C(Nc1ccc(S(=O)(=O)N2CCCCC2)cc1)c1ccc(CN2CCc3ccccc3C2)cc1,7.91 µM (active)
